PubChem BioAssay (NCATS)
Records with an inconclusive call do not appear. Active and inactive are the calls of the source. Calls come from the whole dose curve; as a rule, active = well fitted curve in the direction sought with a large enough effect; inconclusive = small, poorly fitted or top-dose-only effect, or another doubt; inactive = no such curve, though single readings can be large; an effect the other way counts as inactive or inconclusive.

How the values were obtained:
[1] = qHTS of pediatric cancer cell lines to identify multiple opportunities for drug repurposing: Primary screen for A673 cells (AID 1347092); note: nearly all actives have a fitted effect of over 45% in size
Summary of the method: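 Titration-based qHTS on A673 cells: MIPE compounds spanned 11 points (0.78 nM to 46 µM final), NPC compounds 8 points (0.59 nM to 46 µM final). Viability after 48 h was measured by ATP luminescence.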

[2] = qHTS of pediatric cancer cell lines to identify multiple opportunities for drug repurposing: Primary screen for SK-N-MC cells (AID 1347093); note: potency is the fitted concentration of half-maximal effect
Summary of the method: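 Metabolically active cells were quantified by ATP-dependent luminescence (CellTiter-Glo, 15 min at room temperature) following 48 h treatment. Cells had been plated at 500-1,000 per well and settled for 5 h beforehand.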

[3] = qHTS of pediatric cancer cell lines to identify multiple opportunities for drug repurposing: Primary screen for BT-37 cells (AID 1347094); note: series mostly up to about 57 µM
Summary of the method: (§1)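 Plated cells (500-1,000 per well, growth media) were allowed to settle for 5 hours, treated with compound dilutions for 48 hours, then lysed with CellTiter-Glo for 15 min at room temperature before luminescence reading.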

[4] = qHTS of pediatric cancer cell lines to identify multiple opportunities for drug repurposing: Primary screen for U-2 OS cells (AID 1347096); note: nearly all actives have a fitted effect of over 50% in size
Summary of the method: (§2)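 Cells (500-1,000/well) rested 5 h, then received compounds for 48 h; metabolically active cells were measured by CellTiter-Glo luminescence. Final concentrations spanned up to 46 µM (MIPE, 11-point) or 0.59 nM-46 µM (NPC, 8-point) in primary screens, 11-point in follow-ups.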

[5] = qHTS of pediatric cancer cell lines to identify multiple opportunities for drug repurposing: Primary screen for Saos-2 cells (AID 1347097); note: nearly all actives have a fitted effect of over 40% in size
Summary of the method: as §1

[6] = qHTS of pediatric cancer cell lines to identify multiple opportunities for drug repurposing: Primary screen for SK-N-SH cells (AID 1347098);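 note: DMSO served as neutral control and bortezomib at 2.3 µM as positive control; nearly all actives have a fitted effect of over 65% in size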
Summary of the method: as §2

[7] = qHTS of pediatric cancer cell lines to identify multiple opportunities for drug repurposing: Primary screen for NB1643 cells (AID 1347099); note: nearly all actives have a fitted effect of over 50% in size
Summary of the method: as §1

[8] = qHTS of pediatric cancer cell lines to identify multiple opportunities for drug repurposing: Primary screen for LAN-5 cells (AID 1347100)
Summary of the method: as §2

[9] = qHTS of pediatric cancer cell lines to identify multiple opportunities for drug repurposing: Primary screen for NB-EBc1 cells (AID 1347095)
Summary of the method: as §1

[10] = qHTS of pediatric cancer cell lines to identify multiple opportunities for drug repurposing: Primary screen for BT-12 cells (AID 1347101); note: nearly all actives have a fitted effect of over 25% in size
Summary of the method: as §2

Measured: Potency

CCCC(O)C(CC)CO (stereo not drawn)
inactive: [1] | [2] | [3] | [4] | [5] | [6] | [7] | [8]

OC(CCN1CCCC1)(c1ccccc1)C1CCCCC1 (stereo not drawn)
inactive: [1] | [2] | [3] | [9] | [4] | [6] | [7] | [8]

COc1ccc(O)cc1
inactive: [1] | [2] | [3] | [9] | [4] | [6] | [7] | [8] | [10]

CCc1cccc(CC)c1NC(=O)CN(CC(=O)O)CC(=O)O
inactive: [1] | [2] | [3] | [4] | [5] | [6] | [7] | [8] | [10]

CCOc1cc(NC(C)=O)ccc1C(=O)OC
inactive: [1] | [2] | [3] | [4] | [5] | [6] | [7] | [8]

NCc1ccc(S(N)(=O)=O)cc1
inactive: [1] | [2] | [3] | [9] | [4] | [6] | [7] | [8] | [10]

Nc1ccncc1N
inactive: [1] | [2] | [3] | [9] | [4] | [6] | [7] | [8] | [10]

Nc1ccc(C(=O)Oc2ccccc2)c(O)c1
inactive: [1] | [2] | [3] | [9] | [4] | [7] | [8] | [10]

CCOc1ccccc1O[C@H](c1ccccc1)[C@H]1CNCCO1
inactive: [1] | [2] | [3] | [9] | [4] | [5] | [8] | [10]

CCC(C)(CN(C)C)OC(=O)c1ccccc1 (stereo not drawn)
inactive: [1] | [2] | [3] | [9] | [4] | [6] | [7] | [8] | [10]

COC(=O)N/N=C/c1c[n+]([O-])c2ccccc2[n+]1[O-]
inactive: [1] | [2] | [3] | [9] | [4] | [5] | [7] | [8] | [10]

Cc1cccc(C(=O)O)c1O
inactive: [1] | [2] | [3] | [4] | [5] | [6] | [7] | [8] | [10]

Cc1cc(-n2nc3ccc(Cl)cc3n2)c(O)c(C(C)(C)C)c1
inactive: [1] | [2] | [3] | [9] | [4] | [5] | [7] | [8] | [10]

O=C(NCC(O)CO)c1c(I)c(C(=O)NCC(O)CO)c(I)c(N(CCO)C(=O)CO)c1I (stereo not drawn)
inactive: [1] | [2] | [3] | [9] | [4] | [6] | [7] | [8] | [10]

Cc1onc(-c2ccccc2)c1-c1ccc(S(N)(=O)=O)cc1
inactive: [1] | [2] | [3] | [4] | [5] | [6] | [7] | [8]

CC(C(=O)O)c1ccc2c(c1)Cc1cccnc1O2 (stereo not drawn)
inactive: [1] | [2] | [3] | [9] | [4] | [6] | [7] | [8] | [10]

CC1(c2ccccc2)OC(C(=O)O)=CC1=O (stereo not drawn)
inactive: [1] | [2] | [3] | [4] | [5] | [6] | [7] | [8] | [10]

Nc1c2c(nc3c1CCC3)CCCC2
inactive: [1] | [2] | [3] | [9] | [4] | [6] | [7] | [8] | [10]

O=C1CC[C@@H](C(=O)O)N1
inactive: [1] | [2] | [3] | [9] | [4] | [6] | [7] | [8] | [10]

Cc1c(NC(=O)c2cccnc2)c(=O)n(-c2ccccc2)n1C
inactive: [1] | [2] | [3] | [4] | [5] | [6] | [7] | [8] | [10]

O=C(c1ccccc1)C(O)c1ccccc1 (stereo not drawn)
inactive: [1] | [2] | [3] | [9] | [4] | [6] | [7] | [8] | [10]

C[N+](C)(C)CC(O)CC(=O)[O-] (stereo not drawn)
inactive: [1] | [2] | [3] | [9] | [4] | [6] | [8] | [10]

COc1ccccc1Oc1c(NS(=O)(=O)c2ccc(C(C)(C)C)cc2)nc(-c2ncccn2)nc1OCCO
inactive: [1] | [2] | [3] | [4] | [5] | [6] | [7] | [8]

CCCCCCCCCCCCCCCCN
inactive: [1] | [2] | [3] | [4] | [5] | [6] | [7] | [8] | [10]

O=C(O)COC(=O)Cc1ccccc1Nc1c(Cl)cccc1Cl
inactive: [1] | [3] | [4] | [5] | [6] | [7] | [8] | [10]
active: [2] 26.6 µM

CC(=O)N[C@@H](Cc1ccc(O)cc1)C(=O)O
inactive: [1] | [2] | [3] | [9] | [4] | [6] | [7] | [8] | [10]

Nc1ncnc2c1ncn2[C@@H]1O[C@H](COP(=O)(O)O)[C@@H](O)[C@H]1O
inactive: [1] | [2] | [3] | [9] | [4] | [6] | [7] | [8] | [10]

O=C(/C=C/c1ccccc1)OCc1ccccc1
inactive: [1] | [2] | [3] | [4] | [5] | [6] | [7] | [8]

Cc1c(NC(C)C)c(=O)n(-c2ccccc2)n1C
inactive: [1] | [2] | [3] | [9] | [4] | [6] | [7] | [8] | [10]

CN1CCN(C(=O)C2CCCCC2)CC1
inactive: [1] | [2] | [3] | [4] | [5] | [6] | [7] | [8] | [10]

Cc1cc(NC(=O)C2=C(O)c3ccccc3S(=O)(=O)N2C)no1
inactive: [1] | [2] | [3] | [9] | [4] | [6] | [7] | [8] | [10]

CN1C(C)(C)CCCC1(C)C
inactive: [1] | [2] | [3] | [9] | [4] | [5] | [7] | [8] | [10]

Cc1ccc2c(c1)c1c3n2CCNC3CCC1 (stereo not drawn)
inactive: [1] | [2] | [3] | [4] | [5] | [6] | [7] | [8] | [10]

CCN1CC(CCN2CCOCC2)C(c2ccccc2)(c2ccccc2)C1=O (stereo not drawn)
inactive: [1] | [3] | [9] | [4] | [5] | [6] | [8] | [10]

Cc1c(C)c2c(c(C)c1OC(=O)c1cccnc1)CC[C@@](C)(CCC[C@H](C)CCC[C@H](C)CCCC(C)C)O2
inactive: [1] | [2] | [3] | [4] | [5] | [6] | [7] | [8] | [10]

O=C(O)Cc1ccc(CCNS(=O)(=O)c2ccc(Cl)cc2)cc1
inactive: [1] | [3] | [9] | [4] | [5] | [6] | [7] | [8] | [10]

CCCNC(C)(C)COC(=O)c1ccccc1
inactive: [1] | [3] | [9] | [4] | [5] | [6] | [7] | [8] | [10]

OCCN1C[C@H](O)[C@@H](O)[C@H](O)[C@H]1CO
inactive: [1] | [2] | [3] | [4] | [5] | [6] | [7] | [8] | [10]

CCc1nnc(NS(=O)(=O)c2ccc(N)cc2)s1
inactive: [1] | [2] | [3] | [4] | [5] | [6] | [7] | [8] | [10]

O=C(O)Cn1c(C(=O)Nc2nc(-c3ccccc3Cl)cs2)cc2ccccc21
inactive: [1] | [3] | [4] | [5] | [6] | [7] | [8] | [10]

O=C(O)/C=C/c1ccc(Cn2ccnc2)cc1
inactive: [1] | [2] | [3] | [4] | [5] | [6] | [7] | [8] | [10]

NC(=O)N[C@@H](CCC(=O)O)C(=O)O
inactive: [1] | [2] | [3] | [4] | [5] | [6] | [8]

CN1CCCN=C1COC(=O)C(O)(c1ccccc1)C1CCCCC1 (stereo not drawn)
inactive: [1] | [2] | [3] | [4] | [5] | [6] | [7] | [8] | [10]

Cn1c(=O)c2c(ncn2CCO)n(C)c1=O
inactive: [1] | [3] | [4] | [5] | [6] | [7] | [8] | [10]

OC[C@@H](O)[C@@H](O)[C@H](O)[C@H](O)CO
inactive: [1] | [3] | [9] | [4] | [6] | [8] | [10]

COCC(=O)Nc1c(I)c(C(=O)NCC(O)CO)c(I)c(C(=O)N(C)CC(O)CO)c1I (stereo not drawn)
inactive: [1] | [2] | [3] | [4] | [5] | [6] | [7] | [8] | [10]

CC(=O)SC[C@@H](Cc1ccccc1)C(=O)NCC(=O)OCc1ccccc1
inactive: [1] | [3] | [9] | [4] | [5] | [6] | [7] | [8]

COc1ccc2cc(CCC(C)=O)ccc2c1
inactive: [1] | [2] | [3] | [4] | [5] | [6] | [8] | [10]

CNc1c2c(nn1C)CCCC2
inactive: [1] | [2] | [3] | [4] | [5] | [6] | [8] | [10]

CCCCOC(=O)c1ccc(N)cc1
inactive: [1] | [2] | [3] | [4] | [5] | [6] | [7] | [8] | [10]

NC(=O)c1ccc([N+](=O)[O-])cc1Cl
inactive: [1] | [3] | [9] | [4] | [5] | [6] | [7] | [8] | [10]

COc1ccccc1OC(=O)Oc1ccccc1OC
inactive: [1] | [2] | [3] | [4] | [5] | [6] | [7] | [8] | [10]

O=c1[nH]c2cc(C(F)(F)F)c(N3CCOCC3)cc2n(CP(=O)(O)O)c1=O
inactive: [1] | [3] | [9] | [4] | [5] | [6] | [7] | [8] | [10]
